Measurements published in PubChem BioAssay AID2551 (National Center for Advancing Translational Sciences (NCATS), 2010).
Where “and” joins values, the source holds several entries; their conditions need not be identical. Identical values can stand only once. Screen size: about 310,000 compounds; about 17,000 (5.5%) were called active. Inconclusive results (about 11%) are left out. This is one part of a sample in which actives are shown more often than they occur. Calls follow the shape of the dose curve; as a rule, active = well fitted inhibition curve with a large enough effect; inconclusive = small, poorly fitted or top-dose-only effect, or effect the other way; inactive = no such curve, though single readings can be large or run the other way. The source holds several records for some structures; these can differ, active in one and inactive in another.

Each molecule was assayed against Nuclear receptor ROR-gamma (Mus musculus) (UniProt P51450) (assay: qHTS for inhibitors of ROR gamma transcriptional activity). Conditions: Drosophila S2 Gal4-RORgamma UAS-luciferase reporter, 20 h; series mostly up to 53.6 µM; activity change, negative = inhibition: at the top concentration.
Chain of Nuclear receptor ROR-gamma (Mus musculus) (P51450 whole entry, looked up, the tested form may be a part): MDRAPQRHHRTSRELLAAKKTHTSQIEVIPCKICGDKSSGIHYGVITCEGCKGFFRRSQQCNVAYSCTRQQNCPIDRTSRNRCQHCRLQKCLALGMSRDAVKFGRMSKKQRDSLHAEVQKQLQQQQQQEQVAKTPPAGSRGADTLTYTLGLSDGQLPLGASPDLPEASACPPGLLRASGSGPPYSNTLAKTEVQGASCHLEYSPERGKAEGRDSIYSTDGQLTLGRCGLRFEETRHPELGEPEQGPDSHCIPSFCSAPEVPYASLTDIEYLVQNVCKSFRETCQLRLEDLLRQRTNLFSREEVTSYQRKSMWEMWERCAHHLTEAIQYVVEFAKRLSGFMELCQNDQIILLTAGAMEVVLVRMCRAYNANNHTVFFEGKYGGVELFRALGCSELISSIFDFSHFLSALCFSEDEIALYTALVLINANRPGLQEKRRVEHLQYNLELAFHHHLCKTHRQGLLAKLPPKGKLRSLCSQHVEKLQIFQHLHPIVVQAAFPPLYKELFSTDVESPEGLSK
Procedure, shortened: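 A Gal4/UAS one-hybrid system in insect cells: metallothionein-promoter Gal4–ROR gamma fusion plus Photinus luciferase reporter. Copper sulfate 700 uM final, 20 hr ambient incubation, luminescent detection after 10 min with reagent.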
% is scaled to controls: 0 for no effect and ±100 for the full control effect; potency is read from the fitted curve at half-maximal effect.
Also: nearly all actives have a fitted effect of over 60% in size.

**Q.** `COC(=O)c1ccc(C(=O)NC2CC(C)(C)Cc3c2cnn3-c2ccc(F)cc2)nc1` (centres undefined) was tested. Which “activity change, negative = inhibition” value did it give?
**A.** Its value is 27.3% (inactive).

**Q.** `Cc1ccc(/C=N/NC(=O)Cn2ccc(C(F)(F)F)n2)o1` was tested. Which “activity change, negative = inhibition” value did it give?
**A.** The value was 0.733% (inactive).

**Q.** How did the “activity change, negative = inhibition” value turn out when `CC(C)C(C)NC(=O)COc1nc2ccccc2nc1N(C)C1CCCCC1` (centres undefined) was run?
**A.** Its value is 27.3% (inactive).

**Q.** For `Cc1ccc(NC(=O)C2CCN(S(=O)(=O)c3ccc4c(c3)NC(=O)CO4)CC2)cc1C`, which “activity change, negative = inhibition” value is on record?
**A.** The value was 41.8% (inactive).

**Q.** For `COc1c(O)cc2oc(-c3ccc(O)c(O)c3)cc(=O)c2c1O`, which Potency is on record?
**A.** Its Potency is “inactive and 12.6 µM (active)”.

**Q.** `CC(=O)Nc1ccc(S(=O)(=O)NC2Cc3ccccc3C2)cc1` was tested. Which “activity change, negative = inhibition” value did it give?
**A.** Its value is 38.5% (inactive).

**Q.** With `C/C(CCc1ccccc1)=N\NC(=O)c1ccc(CN2CCOCC2)cc1` as the molecule, how does the “activity change, negative = inhibition” value read?
**A.** The value was -42.7% (inactive).

**Q.** Which “activity change, negative = inhibition” value does the source give for `COc1ccc(N(CC(=O)N2CCOCC2)S(=O)(=O)c2ccccc2)cc1Cl` here?
**A.** The value was -7.47% (inactive).

**Q.** With `C/C(=N\NC(=S)NCc1ccccc1)C1CCCCC1` as the molecule, how does the Potency read?
**A.** Its Potency is 0.224 µM (active).

**Q.** `CN(C)c1nc(=Nc2cccc(Cl)c2)ss1` was tested. Which Potency did it give?
**A.** Its Potency is 0.398 µM (active).

**Q.** With `C[C@H](NC(=O)C1CCN(S(=O)(=O)c2ccccc2)CC1)C(=O)NCc1ccccc1` as the molecule, how does the “activity change, negative = inhibition” value read?
**A.** Its value is -4.29% (inactive).

**Q.** `COc1ccccc1C(=O)OCC(=O)NCCNC(=O)COC(=O)c1ccccc1OC` was tested. Which “activity change, negative = inhibition” value did it give?
**A.** Its value is 1.35% (inactive).

**Q.** Which “activity change, negative = inhibition” value does the source give for `O=C(Cn1cnc2ccccc21)Nc1ccccc1-c1ccccc1` here?
**A.** The value was 20.3% (inactive).

**Q.** Which “activity change, negative = inhibition” value does the source give for `Cc1c(C)c(C)c(S(=O)(=O)NCCc2ccccn2)c(C)c1C` here?
**A.** The value was -20.7% (inactive).

**Q.** How did the “activity change, negative = inhibition” value turn out when `O=C(Nc1ccccc1N1CCCC1)c1ccc2ccccc2c1` was run?
**A.** Its value is 7% (inactive).

**Q.** `COc1ccccc1CCNS(=O)(=O)c1cc2c3c(c1)C(C)C(=O)N3CCC2` (centres undefined) was tested. Which “activity change, negative = inhibition” value did it give?
**A.** The value was 13.9% (inactive).

**Q.** For `CC1CCCCN1S(=O)(=O)c1ccc(C(=O)Nc2nnc(-c3cccs3)o2)cc1` (centres undefined), which Potency is on record?
**A.** Its Potency is 0.0891 µM (active).

**Q.** With `CC(Sc1nnc(CNC(=O)c2ccccc2F)n1C)C(=O)Nc1nccs1` (centres undefined) as the molecule, how does the “activity change, negative = inhibition” value read?
**A.** Its value is 44.3% (inactive).

**Q.** Which Potency does the source give for `O=C(NC(Nc1nc2ccc([N+](=O)[O-])cc2s1)(C(F)(F)F)C(F)(F)F)c1ccccc1` here?
**A.** Its Potency is 6.31 µM (active).

**Q.** For `Cc1ccc(C(=O)N/C(=C\c2cn(C)c3ccccc23)C(=O)N2CCN(C)CC2)cc1`, which “activity change, negative = inhibition” value is on record?
**A.** Its value is 3.55% (inactive).

**Q.** With `CSc1nc(C)cc(SC(C(C)=O)C(=O)Nc2ccccc2)n1` (centres undefined) as the molecule, how does the Potency read?
**A.** The Potency was 8.91 µM (active).

**Q.** How did the Potency turn out when `COc1ccc(Cn2c(=O)cc(C)[nH]c2=S)cc1` was run?
**A.** The Potency was 11.2 µM (active).

**Q.** Which “activity change, negative = inhibition” value does the source give for `O=C(NCCS(=O)(=O)N1CCN(c2ccccc2F)CC1)c1ccc(Br)o1` here?
**A.** The value was 14.8% (inactive).

**Q.** For `Cc1cc(C)nc(Nc2ncn[nH]2)n1`, which “activity change, negative = inhibition” value is on record?
**A.** The value was 22.1% (inactive).

**Q.** `COc1cccc(CN(C)CC(O)COC(c2ccccc2)c2ccccc2C)c1` (centres undefined) was tested. Which “activity change, negative = inhibition” value did it give?
**A.** Its value is 17.3% (inactive).

**Q.** How did the “activity change, negative = inhibition” value turn out when `O=C(NCc1ccco1)/C(=C/c1cccc([N+](=O)[O-])c1)NC(=O)c1ccco1` was run?
**A.** Its value is -3.55% (inactive).

**Q.** For `FC(F)(F)c1ccc(-n2cn[nH]c2=S)cc1`, which Potency is on record?
**A.** Its Potency is 10 µM (active).

**Q.** With `CC1(C)Cc2c(sc(NC(=O)C(=O)N3CCOCC3)c2C#N)CO1` as the molecule, how does the “activity change, negative = inhibition” value read?
**A.** The value was 11.5% (inactive).

**Q.** How did the “activity change, negative = inhibition” value turn out when `Cc1nc(-c2ccccc2)sc1-c1nc(-c2ccccc2)ncc1S(=O)(=O)c1ccccc1` was run?
**A.** Its value is -39.3% (inactive).

**Q.** With `CC1CCN(c2ccc(C(=O)Nc3nnc(C4CC4)s3)cc2[N+](=O)[O-])CC1` as the molecule, how does the “activity change, negative = inhibition” value read?
**A.** Its value is -38.9% (inactive).

**Q.** `Cc1cccn2c(=O)c3cc(C(=O)NC4CCCCC4)sc3nc12` was tested. Which “activity change, negative = inhibition” value did it give?
**A.** Its value is 12.6% (inactive).

**Q.** `CC1(C)Cc2c(sc3nc4n(c(=N)c23)CCCCC4)CO1` was tested. Which “activity change, negative = inhibition” value did it give?
**A.** The value was 25.8% (inactive).

**Q.** With `C/C(=N/NC(=S)Nc1ccccc1)c1ccc2c(c1)OCO2` as the molecule, how does the Potency read?
**A.** The Potency was 1.26 µM (active).

**Q.** Which “activity change, negative = inhibition” value does the source give for `Cc1cccc(C(=O)Nc2nnc(Cc3c[nH]c4ccccc34)s2)c1` here?
**A.** The value was 27.2% (inactive).

**Q.** With `COc1ccc(S(=O)(=O)N2CCC(C(=O)NCCC(=O)NCc3cccc(OC)c3)CC2)cc1` as the molecule, how does the “activity change, negative = inhibition” value read?
**A.** The value was 24.5% (inactive).

**Q.** With `O=c1c(-c2ccc(F)cc2)nc2cnc(N3CCNCC3)nc2n1Cc1cccs1` as the molecule, how does the “activity change, negative = inhibition” value read?
**A.** Its value is -5.47% (inactive).

**Q.** With `CC(CC(=O)N1CCN(S(=O)(=O)c2ccccc2)CC1)n1cncn1` (centres undefined) as the molecule, how does the “activity change, negative = inhibition” value read?
**A.** The value was 3.92% (inactive).

**Q.** `COc1ccc(N2CCN(C(=O)Cn3cnc4sc(C)c(S(=O)(=O)N5CCOCC5)c4c3=O)CC2)cc1` was tested. Which “activity change, negative = inhibition” value did it give?
**A.** Its value is 6.53% (inactive).

**Q.** For `NC(=O)c1c(NC(=O)c2ccccc2)sc2c1CCCC2`, which “activity change, negative = inhibition” value is on record?
**A.** The value was -16.4% (inactive).

**Q.** How did the “activity change, negative = inhibition” value turn out when `Cc1ccccc1CN1CCC(C(=O)Nc2ccc(Oc3cccnc3)cc2)CC1` was run?
**A.** Its value is 5.98% (inactive).

**Q.** `Cn1c(CNC(=O)C(C)(C)C)nc2ccccc21` was tested. Which activity change, negative = inhibition did it give?
**A.** The activity change, negative = inhibition was 20.1% [at 0.365 µM] (inactive).

**Q.** For `S=c1[nH]nc(-c2cc(-c3ccccc3)n[nH]2)n1/N=C/c1c2ccccc2cc2ccccc12`, which Potency is on record?
**A.** Its Potency is 7.94 µM (active).

**Q.** How did the “activity change, negative = inhibition” value turn out when `CCCCOc1ccc(-c2nnc(-c3ccco3)o2)cc1` was run?
**A.** The value was -32.9% (inactive).

**Q.** Which “activity change, negative = inhibition” value does the source give for `CCc1ccc(OCC(O)CN2CCN(CCO)CC2)cc1` (centres undefined) here?
**A.** The value was 6.29% (inactive).

**Q.** For `CNC(=S)N/N=C/c1ccc(N2CCOCC2)s1`, which Potency is on record?
**A.** Its Potency is 1.26 µM (active).

**Q.** How did the “activity change, negative = inhibition” value turn out when `COc1ccc2cc(S(=O)(=O)Nc3ccccn3)ccc2c1` was run?
**A.** The value was -10.9% (inactive).

**Q.** Which “activity change, negative = inhibition” value does the source give for `CCN1CC=C2C(C#N)=C(N)C(C#N)(C#N)[C@H](c3ccoc3)[C@H]2C1` here?
**A.** The value was -34.4% (inactive).

**Q.** How did the “activity change, negative = inhibition” value turn out when `COC(=O)Cc1[nH]n(-c2nc3ccccc3s2)c(=O)c1C(C)=Nc1ccc(OC)cc1` was run?
**A.** The value was -5.29% (inactive).

**Q.** With `Cc1nn(C)c(Cl)c1CN1CCC(Oc2ccc(C(=O)N3CCCC3)cc2)CC1` as the molecule, how does the “activity change, negative = inhibition” value read?
**A.** Its value is -28% (inactive).

**Q.** `CC(=O)c1ccc(NC(=O)CCNS(=O)(=O)c2cc(Br)cnc2N)cc1` was tested. Which “activity change, negative = inhibition” value did it give?
**A.** Its value is 12.9% (inactive).

**Q.** How did the “activity change, negative = inhibition” value turn out when `O=C(O)Cc1ccc(NC(=O)c2cccs2)cc1` was run?
**A.** The value was -37% (inactive).

**Q.** With `O=C(COC(=O)c1ccc(Oc2ccccc2)cc1)Nc1nnc(-c2ccccc2)o1` as the molecule, how does the Potency read?
**A.** The Potency was 2.82 µM (active).

**Q.** For `COc1ccccc1-n1c(CNC(=O)c2ccccc2)nnc1SCC(=O)Nc1nnc(C)s1`, which “activity change, negative = inhibition” value is on record?
**A.** The value was 6.05% (inactive).

**Q.** With `Cc1ccc(OCC(=O)Nc2ccccc2C(=O)NC2CC2)cc1C` as the molecule, how does the “activity change, negative = inhibition” value read?
**A.** The value was 12.5% (inactive).
